Experimental data: publication PMC4081100, “A DNA-binding-site landscape and regulatory network analysis for NAC transcription factors in Arabidopsis thaliana”

The sequences below were run against T1, GST-ANAC092(1-285) full length (Arabidopsis thaliana, UniProt Q9FKA0 1-285) (assay: universal protein binding microarray (PBM); transcription factors of Arabidopsis thaliana; high values mean tight binding). Conditions: protein: recombinant; tags: GST; chain copies: 2; dsDNA, one strand shown.
T1 sequence: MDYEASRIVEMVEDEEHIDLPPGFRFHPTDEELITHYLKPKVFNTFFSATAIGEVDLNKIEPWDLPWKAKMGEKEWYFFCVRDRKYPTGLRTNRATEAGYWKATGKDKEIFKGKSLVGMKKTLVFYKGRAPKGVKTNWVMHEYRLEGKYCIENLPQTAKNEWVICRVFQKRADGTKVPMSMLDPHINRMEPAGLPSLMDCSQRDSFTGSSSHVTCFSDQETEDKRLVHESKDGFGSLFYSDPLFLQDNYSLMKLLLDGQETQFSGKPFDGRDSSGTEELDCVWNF
Summary of the method: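 Cells were induced to make GST-tagged NAC-domain, full-length or DNA-binding-domain proteins, and zinc acetate was added for zinc-finger proteins. These proteins were purified on glutathione–Sepharose 4B, quantified by A280 or anti-GST western blot, and applied in duplicate at 200 to 500 nM final to custom all-10-mer Agilent 4 × 180K arrays that primer extension had made double-stranded. Binding is given as the normalised enrichment score (E-score) for scored gapped and ungapped 8-mers.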

| Sequence | binding signal |
| --- | --- |
| ATTACGTA | 0.449 E-score |
| ACACGCAA | 0.498 E-score |
| CAAGGAAA | 0.241 E-score |
| TAACGTAA | 0.449 E-score |
| ATTACGTG | 0.462 E-score |
| ACGCAAAG | 0.452 E-score |
| CTTACTTA | 0.276 E-score |
| ATTTCCCC | 0.175 E-score |
| GTACGTCA | 0.45 E-score |
| CGTCAAAC | 0.134 E-score |
| GTACGTAA | 0.441 E-score |
| AAGTAAGT | 0.259 E-score |
| AATGCGTG | 0.44 E-score |
| ACGTAACG | 0.438 E-score |
| ACGTCAAA | 0.372 E-score |
| TGAAGAAA | 0.0672 E-score |
| CTACGTTA | 0.382 E-score |
| AACGTAGA | 0.329 E-score |
| ATGCGTAC | 0.414 E-score |

| Sequence | binding signal |
| --- | --- |
| AGACGTGA | 0.272 E-score |
| AAATTGAC | 0.139 E-score |
| GTAAGTCA | 0.268 E-score |
| ACTAAGTA | 0.126 E-score |
| GATACGTA | 0.385 E-score |
| ACGCAAGA | 0.456 E-score |
| AGACGCAA | 0.462 E-score |
| ACGTAAGT | 0.39 E-score |
| TTACGTAA | 0.469 E-score |
| AATTACGT | 0.421 E-score |
| CACGCAAG | 0.484 E-score |
| TTACGGAA | 0.354 E-score |
| ACGTAAAA | 0.406 E-score |
| ACGTAAAG | 0.421 E-score |
| AACGTAAA | 0.342 E-score |
| GACGTAAC | 0.4 E-score |
| CTTACCCC | 0.179 E-score |
| TCACGCAA | 0.488 E-score |
| CACGAAAG | 0.411 E-score |
